This is an account of results in PubChem BioAssay (NCI).

Compounds without any hit were thinned out: in the full panel of roughly 83,000, 20% have a hit.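 Testing used 96-well plates and a 48-hour single-concentration exposure. Example: -40 means 40% of the starting cells died.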 A number with no mark means an inactive call. Activity calls are given as the source filed them. The calls were made as follows: active = growth percent below 10; inactive = the rest.

Test in all cases: NCI-60 one-dose screen, 48 h (100 = growth as untreated, 0 = no growth, -100 = all killed)
One experiment deals with RPMI-8226 leukemia. As to conditions: 10 µM.
A further experiment concerns OVCAR-8 ovarian. As to conditions: 10 µM unless noted.
The next experiment deals with OVCAR-4 ovarian. Conditions: 10 µM unless noted.
The next experiment has as its system SK-OV-3 ovarian. As to conditions: 10 µM.
The subject of another experiment is OVCAR-3 ovarian. As to conditions: 10 µM unless noted.
In another experiment the test system is HS 578T breast. Conditions: 10 µM unless noted.
The subject of the next experiment is OVCAR-5 ovarian. As to conditions: 10 µM unless noted.
The next experiment relates to IGROV1 ovarian. As to conditions: 10 µM unless noted.
The next experiment relates to NCI/ADR-RES ovarian. Conditions: 10 µM unless noted.

For `O=C(COc1cccc(/C=C2\COc3ccccc3C2=O)c1)c1ccccc1`, the growth in the experiment with RPMI-8226 leukemia was -51.1% (active); in the experiment with OVCAR-8 ovarian it was 19.1%; with OVCAR-4 ovarian, 79.2%; in the experiment on SK-OV-3 ovarian, 98.7%; in the experiment on OVCAR-3 ovarian, 80.3%; in the experiment with HS 578T breast, -28.2% (active).

In the case of `COc1cccc(C2C3=C(COC3=O)N(CCO)c3cc4c(cc32)OCO4)c1` (stereo not given), the growth was 31.4% in the experiment with RPMI-8226 leukemia; 42.3% in the experiment with OVCAR-8 ovarian; 35.6% in the experiment on OVCAR-5 ovarian; 40.6% with OVCAR-4 ovarian; 20.8% in the experiment on SK-OV-3 ovarian; 30.4% in the experiment with IGROV1 ovarian. Also, the figures for the growth in the experiment with HS 578T breast and in the experiment with NCI/ADR-RES ovarian were 2.25% (active) and -16.2% (active), respectively.

Regarding `COc1ccc(OC2=C(C#N)C(=N)N3c4ccccc4Sc4ccccc4C3N2)cc1` (stereo not given), the growth in the experiment with RPMI-8226 leukemia was 88%; in the experiment with OVCAR-8 ovarian, 102%; in the experiment on OVCAR-5 ovarian, 102%; in the experiment on OVCAR-4 ovarian, 112%; with SK-OV-3 ovarian, 79.3%; in the experiment on IGROV1 ovarian, 63%. The growth in the experiment with OVCAR-3 ovarian was 92.1%; in the experiment with NCI/ADR-RES ovarian, 85.2%.

Regarding `O=c1ccc2ccccc2o1`, the growth with OVCAR-8 ovarian is 105%; with OVCAR-5 ovarian, 104%; in the experiment on SK-OV-3 ovarian, 111%; in the experiment with IGROV1 ovarian, 111%; in the experiment on OVCAR-3 ovarian, 111%; with HS 578T breast, 105%. The growth in the experiment on NCI/ADR-RES ovarian is 105%.

As to `Cc1ccc(N(CSc2ccc(Cl)cc2)CSc2ccc(Cl)cc2)cc1`, the growth with RPMI-8226 leukemia was 6.09% (active); in the experiment with OVCAR-8 ovarian, 66.9%; with OVCAR-5 ovarian, 79.1%; in the experiment on OVCAR-4 ovarian it was 85.2%; with IGROV1 ovarian it was -10.3% (active); in the experiment with OVCAR-3 ovarian, 48.3%. Moreover, the growth was 45% in the experiment with HS 578T breast and 31.5% in the experiment with NCI/ADR-RES ovarian.

Regarding `Cc1cccc2c(=O)c3c(sc12)c(NCCCN)nc1ccccc13`, the growth was 27.3% in the experiment on OVCAR-8 ovarian; 51.7% with OVCAR-5 ovarian; 47.4% in the experiment on OVCAR-4 ovarian; -24.1% (active) in the experiment with IGROV1 ovarian; 39.4% in the experiment on OVCAR-3 ovarian; 24.6% with HS 578T breast. In the experiment on NCI/ADR-RES ovarian, the growth was 24%.

Regarding `COc1ccc(S(=O)(=O)c2ccc(C(N)=O)cc2)cc1NC(=O)c1[nH]c(C)c2c1CCCCC2=O`, the growth in the experiment on RPMI-8226 leukemia was 46.9%; with OVCAR-8 ovarian, 74.5%; in the experiment with OVCAR-5 ovarian, 68.7%; in the experiment on OVCAR-4 ovarian, 51.1%; in the experiment on IGROV1 ovarian, 64.9%; with OVCAR-3 ovarian, 48%. The growth in the experiment with HS 578T breast was -2.07% (active); in the experiment with NCI/ADR-RES ovarian it was 105%.

As for `Cc1ccc(-c2c3c(N)c4c(nc3nc3c2c(C)nn3-c2ccccc2)CCCC4)cc1`, the growth with RPMI-8226 leukemia is 94.1%; with OVCAR-8 ovarian it was 98.1%; with OVCAR-5 ovarian, 101%; in the experiment on OVCAR-4 ovarian, 96%; in the experiment on SK-OV-3 ovarian it was 99.9%; in the experiment with IGROV1 ovarian it was 98.6%. Besides, the growth in the experiment with OVCAR-3 ovarian is 116%; in the experiment with HS 578T breast, 105%; in the experiment on NCI/ADR-RES ovarian, 106%.

On to `COc1ccc(OC)c(C2C(C#N)=C(N)Oc3cc(O)ccc32)c1` (stereo not given), for which the growth with OVCAR-8 ovarian is 100%; with OVCAR-5 ovarian it was 97%; in the experiment with OVCAR-4 ovarian it was 101%; in the experiment on SK-OV-3 ovarian, 97.2%; in the experiment with IGROV1 ovarian, 105%; in the experiment with OVCAR-3 ovarian, 111%. For the same molecule, the growth with HS 578T breast was 94%; in the experiment with NCI/ADR-RES ovarian, 94.7%.

For the molecule `Clc1ccc2c(N3CCN(c4ccnc(NC5CCCCC5)n4)CC3)ccnc2c1`, the growth was 56.6% in the experiment on OVCAR-8 ovarian; 80.8% in the experiment with OVCAR-5 ovarian; 42.3% in the experiment on OVCAR-4 ovarian; 62.7% with SK-OV-3 ovarian; 53.4% with OVCAR-3 ovarian; 67.7% in the experiment on HS 578T breast.

Take `Cc1ccccc1-n1nnc(C(=O)Nc2nc(-c3ccccc3)c(-c3ccccc3)s2)c1C`: the growth is 67.9% [50 µM] in the experiment on OVCAR-8 ovarian; 96.5% [50 µM] with OVCAR-5 ovarian; 58.1% [50 µM] in the experiment with OVCAR-4 ovarian; 89.9% [50 µM] in the experiment with IGROV1 ovarian; 79.8% [50 µM] with OVCAR-3 ovarian; 46.7% [50 µM] with HS 578T breast.

Turning to `CC(=O)Nc1ccc(S(=O)(=O)N/N=C\c2ccc(Cl)c(Cl)c2)cc1`, the growth was 103% in the experiment on OVCAR-8 ovarian; 108% with OVCAR-5 ovarian; 113% in the experiment with OVCAR-4 ovarian; 105% in the experiment on SK-OV-3 ovarian; 111% in the experiment with OVCAR-3 ovarian; 103% in the experiment on HS 578T breast.

Regarding `COc1ccc(-c2nc3sc(C)nn3c2-c2nc3cc(C)c(C)cc3[nH]2)cc1`, the growth was 83.3% in the experiment with RPMI-8226 leukemia; 89.6% with OVCAR-8 ovarian; 103% with OVCAR-5 ovarian; 94.1% with OVCAR-4 ovarian; 99.5% in the experiment with SK-OV-3 ovarian; 98.4% in the experiment with IGROV1 ovarian. The growth in the experiment with OVCAR-3 ovarian is 104%; in the experiment with NCI/ADR-RES ovarian, 86.6%.

Turning to `COc1ccc(/C=N/NC(=O)c2cnn3c2NC(c2ccccc2)C3)cc1OC1CCCC1` (stereo not given), the growth is 79% in the experiment on RPMI-8226 leukemia; 85% in the experiment with OVCAR-8 ovarian; 101% with OVCAR-5 ovarian; 76.5% in the experiment with OVCAR-4 ovarian; 101% with IGROV1 ovarian; 106% with OVCAR-3 ovarian. The growth with HS 578T breast is 88%; in the experiment with NCI/ADR-RES ovarian, 92.7%.

Regarding `CCC(C)[C@H]1O[C@]2(CC[C@@H]1C)C[C@@H]1C[C@@H](C/C=C(\C)[C@@H](OC3C[C@H](OC)C(O[C@H]4C[C@H](OC)[C@@H](O)[C@H](C)O4)[C@H](C)O3)[C@@H](C)/C=C/C=C3\CO[C@@H]4[C@H](O)C(C)=C[C@@H](C(=O)O1)[C@]34O)O2` (stereo not given in full), the growth in the experiment with OVCAR-8 ovarian was 42.4%; in the experiment with OVCAR-5 ovarian it was 24.4%; in the experiment with SK-OV-3 ovarian, 50.8%; in the experiment with IGROV1 ovarian, 27.3%; in the experiment with OVCAR-3 ovarian it was -26.5% (active); in the experiment on HS 578T breast it was 26%. The growth in the experiment with NCI/ADR-RES ovarian was 7.07% (active).

`COc1cccc(OC(=O)c2ccccc2)c1OC(=O)c1ccccc1`: the growth was 91.6% in the experiment on OVCAR-8 ovarian; 99.4% with OVCAR-5 ovarian; 100% with OVCAR-4 ovarian; 90.4% in the experiment on SK-OV-3 ovarian; 68.5% in the experiment on OVCAR-3 ovarian; 86.9% with HS 578T breast. For the same molecule, in the experiment on NCI/ADR-RES ovarian, the growth is 9.73% (active).

For `c1ccc(-c2nc(N3CCOCC3)c3c4c(sc3n2)CCCCCC4)nc1`, the growth was 33.3% in the experiment with RPMI-8226 leukemia; 42.4% in the experiment with OVCAR-8 ovarian; 57.2% in the experiment on OVCAR-5 ovarian; 42.2% with OVCAR-4 ovarian; 65.7% with SK-OV-3 ovarian; 42.1% with IGROV1 ovarian. Further, the results for the growth with OVCAR-3 ovarian, in the experiment with HS 578T breast and with NCI/ADR-RES ovarian were 68.2%, 53.4% and 25.9%, respectively.

With `C1CCC([PH+](C2CCCCC2)C2CCCCC2[PH+](C2CCCCC2)C2CCCCC2)CC1.O=C(C1[CH-]CCCC1)C1CCCC[N-]1.[Au]` (stereo not given), the figures for the growth in the experiment with OVCAR-4 ovarian, in the experiment on HS 578T breast and in the experiment with NCI/ADR-RES ovarian were 18.2%, 13.8% and 17.2%, respectively.

For `FCOC(C(F)(F)F)C(F)(F)F`, the growth in the experiment on OVCAR-8 ovarian was 107%; with OVCAR-5 ovarian it was 103%; in the experiment on OVCAR-4 ovarian, 121%; in the experiment with SK-OV-3 ovarian, 98%; in the experiment on IGROV1 ovarian it was 111%; with OVCAR-3 ovarian it was 107%. Besides, the growth was 107% in the experiment with HS 578T breast and 106% with NCI/ADR-RES ovarian.

For `N#CCCN1CCN(CCC#N)C1=S`, the growth in the experiment with RPMI-8226 leukemia was 111%; in the experiment with OVCAR-8 ovarian, 98.1%; with OVCAR-5 ovarian, 101%; in the experiment on OVCAR-4 ovarian, 108%; in the experiment on SK-OV-3 ovarian, 108%; in the experiment on OVCAR-3 ovarian, 110%. Also, the growth is 104% with HS 578T breast and 102% in the experiment with NCI/ADR-RES ovarian.
